Laboratory results: PubChem BioAssay (NCATS)
Values joined by “and” are separate entries in the source; they are usually repeats but may differ in a detail not shown here. Equal entries are not always repeated. Records with an inconclusive call do not appear. Active and inactive are the calls of the source. Unless noted, calls follow the shape of the full dose curve.

Assays:
[1] = NFAT Signaling Pathway (AID 444; active = well fitted curve in either direction with a large enough effect, not every such curve was filed as active;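 also: carbachol stimulus at about its EC50 of 1 µM final; % is scaled to controls: 0 for no effect and ±100 for the full control effect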); conditions: Jurkat NFAT-bla M1, carbachol, beta-lactamase ratio, 5 h; at 38 µM (top of the series) unless noted
Summary of the method: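 Jurkat cells carrying an NFAT-driven β-lactamase reporter and co-transfected muscarinic M1 receptor were treated with compound plus carbachol (1 uM final, an EC50 level) for 5 h at 37 °C. CCF4 loading followed for 1 h at RT; 460/530 nm ratio gave %activity.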

[2] = Stat Signaling Pathway (AID 446; active = well fitted curve in either direction with a large enough effect, not every such curve was filed as active;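 also: ME-180 cervical cancer cells given 40 pM IL-6 alongside compound; SIE-controlled beta-lactamase reporter measured as 460/530 nm FRET emission ratio; % is scaled to controls: 0 for no effect and ±100 for the full control effect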); conditions: ME-180 SIE beta-lactamase reporter, IL-6 stimulated, 5 h
Summary of the method: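 Normalization used AC90 stimulation (300 pM IL-6) and AC90 inhibition (125 nM pan-JAK inhibitor at 40 pM IL-6). The underlying signal is SIE-driven beta-lactamase in ME-180 cells after 5 h IL-6 exposure with compound.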

[3] = target: Glucocorticoid receptor (Homo sapiens) (UniProt P04150); assay: GR-GFP Redistribution (AID 450;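 active = compounds whose dose series gives a full or clear partial fitted curve of increased nuclear translocation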; also: potency is read from the fitted curve at half-maximal effect); conditions: U2OS GR-GFP nuclear translocation, laser cytometry, 2 h
[4] = target: Glucocorticoid receptor (Homo sapiens) (UniProt P04150); assay: GR-EFC Redistribution (AID 451); conditions: CHO-K1 GR-EFC translocation, beta-gal luminescence, 2 h; also: potency is read from the fitted curve at half-maximal effect
Summary of the method: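 CHO-K1 cells stably expressing nuclear-localized β-gal enzyme acceptor and GR fused C-terminally to the enzyme donor fragment; ligand-driven nuclear translocation restores β-gal by complementation. Compounds titrated up to 46 uM final, 2 h at 37 °C; luminescence read.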

[5] = target: Cytochrome P450 1A2 (Homo sapiens) (UniProt P05177); assay: p450-cyp1a2 (AID 410); also: potency is read from the fitted curve at half-maximal effect;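 as to activity change, negative = inhibition: -100% = full effect of reference inhibitor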
Summary of the method: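 20nM CYP1A2, 100uM Luciferin-ME (=Km), 100mM KPO4; cpd 10 min RT; +NADPH regen, 60 min RT; stop/detect 20 min; luminescence. Normalized to furafylline 57 uM = full inhibition.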

[6] = target: Mitogen-activated protein kinase 10 (Mus musculus) (UniProt Q61831); assay: JNK3 AlphaScreen Assay (AID 530; active = well fitted curve in either direction with a large enough effect, not every such curve was filed as active;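 also: kinase came from lysate of stimulated human HepG2 cells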; also: potency is read from the fitted curve at half-maximal effect;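 as to activity change, negative = inhibition: signal reports phosphorylation of biotinylated GST-cJun 1-79 at Ser73 with 10 µM ATP; % is scaled to controls: 0 for no effect and ±100 for the full control effect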)
Summary of the method: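 Biotinylated GST-cJun(1-79) served as substrate for JNK3 in HepG2 lysates stimulated with IL-1beta and TNF-alpha. ATP was 10 uM final, pH 7.6. Ser73 phosphorylation was quantified by AlphaScreen (680 nm excitation).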

[7] = Cell Viability - BJ (AID 421); conditions: BJ fibroblast viability, qHTS;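 also: potency is read from the fitted curve at half-maximal effect; cells exposed to compound for 40 hours at 37 °C before readout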
Summary of the method: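 Normal human BJ foreskin fibroblasts, 1500/well in complete medium, treated 40 hr at 37 °C. Cellular ATP by CellTiter-Glo luminescence; normalized to DMSO and 100 uM tamoxifen, AC50 from Hill fit.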

[8] = Cell Viability - Jurkat (AID 426;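 active = dose-dependent loss of cell ATP signal giving a full or clear fitted curve, ranked by lower potency value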; also: potency is read from the fitted curve at half-maximal effect); conditions: qHTS
Summary of the method: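 Luminescent ATP read-out (CellTiter-Glo, 20 min at room temperature) after 40 hr compound exposure at 37 °C of Jurkat E6-1 cells, 5000/well. Decreased ATP taken as cytotoxicity; AC50 from standard Hill equation.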

[9] = Cell Viability - Hek293 (AID 427;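 active = compounds whose dose-response curve shows a full or clear partial loss of cell viability, called from curve shape rather than a numeric limit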;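 also: potency is read from the fitted curve at half-maximal effect; cells exposed to compound for 40 hours at 37 °C before reading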); conditions: qHTS
Summary of the method: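 HEK293 cells in complete medium were exposed to compound for 40 hr at 37 °C, then cellular ATP was read by CellTiter-Glo luminescence. Data were normalized to DMSO (basal) and 100 uM tamoxifen (100% inhibition), and AC50 came from Hill fits.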

[10] = Cell Viability - HepG2 (AID 433); conditions: qHTS;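 also: potency is read from the fitted curve at half-maximal effect; potency for ATP loss meaning cytotoxicity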
Summary of the method: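 HepG2 cells, 1500 per well, treated 40 hr at 37 °C in complete medium; viability from intracellular ATP by CellTiter-Glo luminescence. Normalized to DMSO and 100 uM tamoxifen; AC50 from Hill fit of qHTS concentration-response.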

[11] = Cell Viability - MRC5 (AID 434); conditions: MRC5 lung fibroblast viability, qHTS;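 also: potency is read from the fitted curve at half-maximal effect; potency reflects cytotoxicity seen as loss of intracellular ATP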
Summary of the method: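 Decrease in intracellular ATP, quantified by luciferase light output, reflects compound toxicity toward MRC5 cells exposed for 40 hr in complete culture medium. Concentration-response curves, scaled between DMSO and 100 uM tamoxifen, gave AC50 values.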

[12] = Cell Viability - SK-N-SH (AID 435); conditions: SK-N-SH neuroblastoma cell viability qHTS; also: potency is read from the fitted curve at half-maximal effect
Summary of the method: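 SK-N-SH neuroblastoma cells (1500/well) treated 40 h at 37 °C in complete medium; viability read as cellular ATP by CellTiter-Glo luminescence. Normalized to DMSO and 100 uM tamoxifen; AC50 from Hill fits of qHTS concentration-response.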

[13] = Cell Viability - N2a (AID 540; active = well fitted curve in the direction sought with a large enough effect; an effect the other way counts as inactive or inconclusive;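 also: plate controls were DMSO alone for no effect and tamoxifen control for full effect; nearly all actives have a fitted effect of over 45% in size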); conditions: N2a mouse neuroblastoma cell viability; activity change, negative = cytotoxicity: at 92.2 µM (top of the series)
Summary of the method: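 N2a mouse neuroblastoma, 1500 cells/well, 5 hr settle; compound 40 hr, 37 °C; CellTiter-Glo 20 min RT; luminescence; Hill-fit AC50.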

[14] = Cell Viability - NIH 3T3 (AID 541; active = well fitted curve in the direction sought with a large enough effect; an effect the other way counts as inactive or inconclusive; also: nearly all actives have a fitted effect of over 25% in size; also: potency is read from the fitted curve at half-maximal effect;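 as to activity change, negative = cytotoxicity: plate controls were DMSO alone for no effect and tamoxifen positive control for full effect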); conditions: NIH 3T3 cell viability, qHTS; activity change, negative = cytotoxicity: at 92.2 µM (top of the series)
Summary of the method: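 qHTS format; 40 hr compound exposure, 37 °C; CellTiter-Glo luminescence (cellular ATP) read-out after 20 min at RT. Decrease in ATP = cytotoxicity; AC50 from standard Hill fit.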

[15] = Cell Viability - HUV-EC-C (AID 542; active = well fitted curve in the direction sought with a large enough effect; an effect the other way counts as inactive or inconclusive; also: nearly all actives have a fitted effect of over 35% in size; also: potency is read from the fitted curve at half-maximal effect)
Summary of the method: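 Luminescent ATP read-out (CellTiter-Glo, 20 min room temperature) after 40 hr compound treatment of HUV-EC-C cells at 37 °C. Concentration-response data fitted with the standard Hill equation to give AC50; tamoxifen and doxorubicin served as positive controls.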

[16] = Cell Viability - H-4-II-E (AID 543; active = well fitted curve in the direction sought with a large enough effect; an effect the other way counts as inactive or inconclusive; also: nearly all actives have a fitted effect of over 35% in size; also: potency is read from the fitted curve at half-maximal effect)
Summary of the method: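 qHTS, rat hepatoma H-4-II-E, 1500 cells/well; 40 hr compound exposure, 37 °C; CellTiter-Glo ATP luminescence after 20 min RT; AC50 by standard Hill fit.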

[17] = Cell Viability - SH-SY5Y (AID 544; active = well fitted curve in the direction sought with a large enough effect; an effect the other way counts as inactive or inconclusive;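 also: 0% = DMSO alone and -100% = 100 µM tamoxifen; nearly all actives have a fitted effect of over 55% in size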); conditions: SH-SY5Y neuroblastoma cell viability; viability change, negative = cytotoxic: at 92.2 µM (top of the series)
Summary of the method: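 SH-SY5Y, 1500 cells/well, 5 hr pre-incubation 37 °C; cpd 40 hr 37 °C; CellTiter-Glo 20 min RT; luminescence (ATP) read. qHTS concentration-response, Hill fit → AC50. Tamoxifen, doxorubicin as positive controls.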

[18] = Cell Viability - Renal Proximal Tubule (AID 545; active = well fitted curve in the direction sought with a large enough effect; an effect the other way counts as inactive or inconclusive;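 also: 0% = DMSO only and -100% = 100 µM tamoxifen; nearly all actives have a fitted effect of over 40% in size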); conditions: renal proximal tubule cells viability, primary cells of rat origin; activity change, negative = cytotoxicity: at 91.7 µM (top of the series)
Summary of the method: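 Rat renal proximal tubule primary cells, 1000/well, exposed to compounds for 40 hr at 37 °C in complete medium; cellular ATP read by CellTiter-Glo luminescence. AC50 from concentration-response fitted with standard Hill equation.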

[19] = AP1 Signaling Pathway (AID 357; active = well fitted curve in either direction with a large enough effect, not every such curve was filed as active;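 also: ME-180 reporter cells stimulated with EGF at its EC50 level; % is scaled to controls: 0 for no effect and ±100 for the full control effect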); conditions: ME-180 (cervical carcinoma) AP-1-bla reporter, EGF-induced, beta-lactamase ratio, 5 h
Summary of the method: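 Titration-series screen for positive or negative modulators of EC50 EGF-induced signaling in ME-180 cells carrying an AP-1-driven beta-lactamase reporter. After 5 hours at 37 degrees Celsius, CCF4 460nm/530nm emission ratio gave %Activity; AC50 values derived.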

Cytochrome P450 1A2 (Homo sapiens), sequence (P05177 whole entry, looked up): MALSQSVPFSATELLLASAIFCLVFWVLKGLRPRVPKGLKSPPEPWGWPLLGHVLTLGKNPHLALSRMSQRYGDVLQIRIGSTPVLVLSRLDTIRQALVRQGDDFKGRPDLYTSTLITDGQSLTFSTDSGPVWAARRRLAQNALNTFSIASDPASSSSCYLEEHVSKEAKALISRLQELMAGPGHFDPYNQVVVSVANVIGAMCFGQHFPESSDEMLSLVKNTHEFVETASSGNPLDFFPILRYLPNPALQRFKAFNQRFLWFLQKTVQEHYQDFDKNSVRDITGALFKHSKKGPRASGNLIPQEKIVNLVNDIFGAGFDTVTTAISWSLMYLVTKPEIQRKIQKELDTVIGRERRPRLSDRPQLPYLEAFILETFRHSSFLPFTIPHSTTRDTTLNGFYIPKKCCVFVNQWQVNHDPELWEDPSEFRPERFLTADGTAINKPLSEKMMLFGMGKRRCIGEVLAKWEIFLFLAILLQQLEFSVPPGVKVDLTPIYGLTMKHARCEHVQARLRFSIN
Glucocorticoid receptor (Homo sapiens), sequence (P04150 whole entry, looked up, the tested form may be a part): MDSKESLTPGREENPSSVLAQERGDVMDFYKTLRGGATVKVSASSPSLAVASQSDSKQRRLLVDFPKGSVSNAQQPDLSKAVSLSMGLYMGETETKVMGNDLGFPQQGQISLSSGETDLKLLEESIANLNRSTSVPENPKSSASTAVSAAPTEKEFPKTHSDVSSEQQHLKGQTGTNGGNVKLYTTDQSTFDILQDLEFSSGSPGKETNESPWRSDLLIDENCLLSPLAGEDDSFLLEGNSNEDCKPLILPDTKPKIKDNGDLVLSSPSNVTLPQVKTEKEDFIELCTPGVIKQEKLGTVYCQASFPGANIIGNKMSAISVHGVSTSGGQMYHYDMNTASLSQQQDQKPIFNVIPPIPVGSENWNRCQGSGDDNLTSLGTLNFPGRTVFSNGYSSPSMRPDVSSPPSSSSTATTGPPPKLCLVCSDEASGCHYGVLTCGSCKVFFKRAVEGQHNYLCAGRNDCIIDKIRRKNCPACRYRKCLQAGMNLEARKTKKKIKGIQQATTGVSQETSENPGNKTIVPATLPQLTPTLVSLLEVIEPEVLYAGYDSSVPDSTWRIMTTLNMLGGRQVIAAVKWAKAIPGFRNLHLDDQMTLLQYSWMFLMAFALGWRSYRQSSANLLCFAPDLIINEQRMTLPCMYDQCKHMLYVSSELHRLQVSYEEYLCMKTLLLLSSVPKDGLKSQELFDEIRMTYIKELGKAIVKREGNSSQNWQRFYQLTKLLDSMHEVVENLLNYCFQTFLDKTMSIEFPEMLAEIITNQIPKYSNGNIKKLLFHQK

Ic1ccc(N2CCN(Cc3c[nH]c4ncccc34)CC2)cc1
inactive: activity change, negative = inhibition [1] 0.65% | activity, negative = inhibition ([2]; at 38 µM (top of the series)) -23% | Potency [3] > 46 µM | Potency [4] > 46 µM

Cn1cc(C2=C(c3ccc(Cl)cc3Cl)C(=O)NC2=O)c2ccccc21
active: Potency [5] 3.16 µM
inactive: Potency [3] > 46 µM | Potency [4] > 46 µM | Potency [6]

S=c1[nH]c2ccccc2s1
active: activity change, negative = cytotoxicity [14] -146%
inactive: Potency [7] > 92 µM | Potency [8] > 92 µM | Potency [9] > 92 µM | Potency [10] > 92 µM | Potency [11] > 92 µM | Potency [12] > 92 µM | Potency [6] | Potency [13] | Potency [15] | Potency [16] | Potency [17] | activity change, negative = cytotoxicity [18] -20.5%

c1ccc2sc(SSc3nc4ccccc4s3)nc2c1
inactive: Potency [7] > 92 µM | Potency [8] > 92 µM | Potency [9] > 92 µM | Potency [10] > 92 µM | Potency [11] > 92 µM | Potency [12] > 92 µM | Potency [6] | Potency [13] | Potency [14] | Potency [15] | Potency [16] | Potency [17] | activity change, negative = cytotoxicity [18] -1.46%

N[C@@H](CC(=O)O)C(=O)O
inactive: Potency [3] > 46 µM | Potency [4] > 46 µM

O=Nc1ccc2oc(=O)ccc2c1
inactive: activity change, negative = inhibition ([19]; at 38 µM (top of the series)) 22.8% | Potency [3] > 46 µM | Potency [4] > 46 µM | Potency [6]

COc1cc(CNC(=O)CCCC/C=C/C(C)C)ccc1O
inactive: Potency [7] > 92 µM | Potency [8] > 92 µM | Potency [9] > 92 µM | Potency [10] > 92 µM | Potency [11] > 92 µM | Potency [12] > 92 µM | Potency [6] | Potency [13] | Potency [16] | activity change, negative = cytotoxicity [18] -16.6%
active: Potency [14] 5.01 µM

CC(C)NCC(O)COc1cccc2ccccc12 (configuration not stated)
active: Potency [16] 39.8 µM
inactive: Potency [7] > 92 µM | Potency [9] > 92 µM | Potency [10] > 92 µM | Potency [11] > 92 µM | Potency [12] > 92 µM | Potency [6] | Potency [13] | Potency [17]

Nc1ccc([N+](=O)[O-])cc1O
active: Potency [14] 20 µM
inactive: Potency [7] > 92 µM | Potency [8] > 92 µM | Potency [9] > 92 µM | Potency [10] > 92 µM | Potency [11] > 92 µM | Potency [12] > 92 µM | Potency [6] | Potency [15] | Potency [16] | Potency [17] | activity change, negative = cytotoxicity [18] -10.2%

CN1CCC[C@H]1c1cccnc1
inactive: Potency [7] > 92 µM | Potency [8] > 92 µM | Potency [9] > 92 µM | Potency [10] > 92 µM | Potency [11] > 92 µM | Potency [12] > 92 µM | Potency [6] | Potency [13] | Potency [14] | Potency [15] | Potency [16] | Potency [17] | activity change, negative = cytotoxicity [18] 3.04%

N=c1ccn2c(n1)O[C@H]1[C@H](O)[C@@H](CO)O[C@H]12
inactive: Potency [5] | Potency [3] > 46 µM | Potency [4] > 46 µM | Potency [6]

C[C@@H](NC(=O)/C(C#N)=C/c1ccc(O)c(O)c1)c1ccccc1
inactive: Potency [3] > 46 µM | Potency [4] > 46 µM
active: Potency [5] 31.6 µM | Potency [6] 12.6 µM

O=C(Nc1ccccc1)c1cc([N+](=O)[O-])ccc1Cl
active: Potency [5] 5.01 µM and 631 nM
inactive: activity change, negative = inhibition [1] -5% | activity, negative = inhibition ([2]; at 38 µM (top of the series)) -18.8% | Potency [3] > 46 µM | Potency [4] > 46 µM | Potency [6]

Nc1ccc(O)c([N+](=O)[O-])c1
active: Potency [14] 25.1 µM
inactive: Potency [7] > 92 µM | Potency [8] 20.7 µM | Potency [9] > 92 µM | Potency [10] > 92 µM | Potency [11] > 92 µM | Potency [12] > 92 µM | Potency [6] | Potency [15] | Potency [16] | activity change, negative = cytotoxicity [18] 0.95%

N.N.O=C(O)C1(C(=O)O)CCC1.[Pt]
inactive: activity change, negative = inhibition ([19]; at 38 µM (top of the series)) -8.77% | activity change, negative = inhibition [1] 13.9% | Potency [6]

N=C1N=C(N)c2cc3ccccc3cc21
inactive: Potency [6]
active: Potency [7] 62.7 µM | Potency [8] 32.2 µM | Potency [10] 54.6 µM | Potency [12] 33.3 µM | activity change, negative = cytotoxicity [13] -112% | activity change, negative = cytotoxicity [14] -134% | Potency [15] 50.1 µM | Potency [16] 31.6 µM | viability change, negative = cytotoxic [17] -99% | activity change, negative = cytotoxicity [18] -85.8%

CCOc1ccc2nc(S(N)(=O)=O)sc2c1
inactive: activity change, negative = inhibition ([19]; at 17.2 µM (top of the series)) 7.72% | activity, negative = inhibition ([2]; at 17.2 µM (top of the series)) 12.3% | Potency [3] > 20.6 µM
